Screening data as filed in PubChem BioAssay.
The list is not random: actives were taken first. Their share in the collection is about 27%.
CYP2C19 act: activators of human cytochrome P450 2C19; P33261; activation factor at 5 µM; 96,000 tested, under 10 active; recombinant CYP2C19, luciferin-H EGE luminescence; stronger effect = higher value; 0 = fully inhibited enzyme, 1 = untreated enzyme;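 active = activation factor of at least 2 at 5 µM in the primary screen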;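 note: 0 = wells with 2.5 mM tranylcypromine and 1 = vehicle-only wells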
Target sequence (P33261 whole entry, looked up): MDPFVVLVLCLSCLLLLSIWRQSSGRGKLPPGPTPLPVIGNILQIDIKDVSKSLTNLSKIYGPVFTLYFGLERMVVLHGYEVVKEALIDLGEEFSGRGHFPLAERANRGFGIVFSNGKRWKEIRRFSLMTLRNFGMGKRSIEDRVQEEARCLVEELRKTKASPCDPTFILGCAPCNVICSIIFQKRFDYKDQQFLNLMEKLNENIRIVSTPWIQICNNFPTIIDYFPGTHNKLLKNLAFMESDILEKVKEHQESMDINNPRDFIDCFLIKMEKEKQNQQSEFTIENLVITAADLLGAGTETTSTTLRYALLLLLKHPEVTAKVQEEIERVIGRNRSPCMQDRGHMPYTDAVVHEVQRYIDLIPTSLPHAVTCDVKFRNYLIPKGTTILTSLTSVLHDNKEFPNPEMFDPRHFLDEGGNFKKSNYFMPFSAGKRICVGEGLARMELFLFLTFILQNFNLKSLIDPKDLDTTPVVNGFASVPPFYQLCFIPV
Cav3 T inh: human Cav3.2 channel inhibition, primary screen; AID 449739; Cav3.2-expressing cells, Fluo-4 calcium fluorescence FDSS; stronger effect = lower value; B-score at 10 µM; 100,000 compounds, 4% hits; O95180;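 active = single-dose well whose peak fluorescence ratio is a statistical outlier from its plate by either plate-standardised score or position-corrected B-score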
CYP2C19 inhib: blocks human cytochrome P450 2C19; P33261; CYP2C19 Supersomes, luciferin-H EGE luminescence, 30 min; inhibition, % at 5 µM; 96,000 compounds, 21% hits;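 active = CYP2C19 inhibition above a set limit at 5 µM in the primary screen, cut at about 50% in these data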;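 note: plate controls were negative control wells for no effect and 2.5 mM tranylcypromine positive control for full effect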
CYP2C9 act: increases human cytochrome P450 2C9 activity; P11712; recombinant CYP2C9, luciferin-H conversion, luminescence; stronger effect = higher value; factor 1 = untreated enzyme, 0 = blocked; activation factor at 5 µM; 96,000 compounds, 1.4% hits; AID 1024;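 active = activation factor of 2 or more for CYP2C9 at a 5 µM dose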;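 note: 0 = sulfaphenazole-blocked wells and 1 = vehicle-only wells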
CYP2C9 inh: blocks human cytochrome P450 2C9. 96,000 compounds, 20% hits. inhibition, % at 5 µM. CYP2C9 Supersomes, luciferin-H conversion, luminescence. AID 777;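 active = blocking of liver enzyme CYP2C9 beyond about 50% at 5 µM, limit read from the data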
An asterisk follows results filed as active; . = no result shown.

SMILES	CYP2C19 act	Cav3 T inh	CYP2C19 inhib	CYP2C9 act	CYP2C9 inh
Cn1c(N)c(C(=O)COC(=O)C2CCCCC2)c(=O)n(C)c1=O	0.9	0.81	11	1	-4
C=C(C)CSc1nnc2n(C)c(=O)c3c4c(sc3n12)CCC4	0.5	1.9	55*	0.4	56*
CCOC(=O)C1=C(C)N(C)C(=O)C1CC(=O)O (centres undefined)	1.1	0.57	-10	1.1	-11
CCO/C=C/C(=O)N(C)CCC#N	1.1	-0.51	-12	1.1	-11
COc1ccc(S(=O)(=O)N2CCC(C(=O)N3CCc4ccccc4C3)CC2)cc1C	0.5	-5*	50	0.7	32
COc1ccc(C2Nc3ccccc3C(=O)N2Cc2ccccc2)cc1CSc1ccccn1 (centres undefined)	0.9	.	7	0.8	23
CCOCCSc1nc2c(c(=O)[nH]c(=O)n2C)n1CCCc1ccccc1	0.8	-0.69	21	0.8	24
COc1ccc(NC(=O)CSc2nnc(Cn3cnc4ccccc43)n2C)cc1	.	-0.49	.	.	.
O=C(NNC(=O)[C@@H]1CCCC[C@@H]1C(=O)O)c1cccs1	.	-0.016	.	.	.
Cc1nn(-c2ccccc2)c2c1C(c1cccnc1)N1C=C(S(=O)(=O)N3CCCCC3)C=CC1=N2 (centres undefined)	0.9	0.6	11	0.9	11
COc1cccc(-c2csc(NC(=O)C3CC3)n2)c1	0.9	.	13	0.8	24
Brc1ccc(C2=CC(c3cccs3)n3ncnc3N2)cc1 (centres undefined)	0.7	-5.5*	35	0.6	42
O=C(Cn1cccc1C(=O)c1ccccc1)NCc1cccs1	0.3	0.82	73*	1	2
Cc1ccccc1C(=O)Nc1ccc2nc3n(c(=O)c2c1)CCC3	1.1	2.3	-14	1	-4
O=C(Nc1ccccc1)C1CC=CCC1C(=O)OCC1CCCO1 (centres undefined)	0.8	0.17	22	0.9	8
C=CCO/N=C(/C)c1c(O)c(CC)c(-c2ccccc2)n(-c2ccccc2)c1=O	.	-7.3*	.	.	.
CCOC(=O)N1CCC(NC(=O)c2ccc(NC(=O)C3CCCO3)cc2)CC1 (centres undefined)	0.9	-0.62	11	0.9	8
CC(=O)c1ccc(NC(=O)CSc2nccn2CCc2ccccc2)cc1	0.5	-0.14	53*	0.5	45
CCOC(=O)CSc1nc2c(c(-c3ccc(C)o3)c1C#N)CCCC2	0.3	-1.3	70*	0.5	47
O=C(/C=C/c1ccc(Cl)cc1)N1CCN(c2ccc(Cl)cc2[N+](=O)[O-])CC1	0.5	-7.5*	54*	0.6	44
O=C(CCN1C(=O)C2C3C=CC(C3)C2C1=O)NCc1cccnc1 (centres undefined)	0	-1.5	98*	1.1	-8
COc1ccc(NC(=O)CS(=O)CC(=O)Nc2cc(Cl)ccc2OC)cc1 (centres undefined)	1	-1.4	-4	0.7	26
COc1ccc(C(=O)N2CCCC(c3ccccc3)C2)cc1 (centres undefined)	0	-0.86	95*	1.2	-24
COc1ccc(NC(=O)Cc2ccccc2)cc1	.	-0.21	.	.	.
CCCC(CCC)C(=O)Nc1ccncc1	0.1	0.34	91*	0.2	79*
SMILES	CYP2C19 act	Cav3 T inh	CYP2C19 inhib	CYP2C9 act	CYP2C9 inh
COC(=O)CC1COc2ccccc2N1C(=O)c1cccc(Cl)c1 (centres undefined)	0.4	-0.015	63*	0.5	46
COc1ccc(C(=O)N(Cc2ccco2)Cc2cccs2)c(O)c1	0.1	-4.8*	88*	0	95*
CCOc1nc(Nc2ccc(OC)cc2)nc(OCC)n1	0.7	-0.0022	31	0.6	36
CCn1cc(C(=O)NCCCOC)c(=O)c2cc(S(=O)(=O)N(C)C)ccc21	.	0.1	.	.	.
CC(=O)c1cc(CC=C(C)C)c(O)c(CC=C(C)C)c1O	0.2	.	84*	0.3	71*
CCC(=O)N(CCC(c1ccco1)c1ccccc1OC)Cc1cccs1 (centres undefined)	0	-5.8*	96*	0	96*
CSCCC1NC2(C(=O)Nc3c2ccc(Cl)c3C)[C@@H]2C(=O)N(C3CCCC3)C(=O)[C@H]12 (some centres undefined)	0.1	-1.1	91*	0.1	91*
COC(=O)c1ccc(NC(=O)CN2CCN(S(=O)(=O)c3cc(Cl)ccc3OC)CC2)cc1	0.1	.	95*	2.7*	-174
Cc1ccc(S(=O)(=O)N(C)CC(=O)NCc2ccncc2)cc1	0.1	0.028	90*	0.2	80*
COc1ccccc1N(C(=O)NCc1ccccc1)C1=NCC(C)S1 (centres undefined)	0.5	-4.7*	47	0.4	57*
CCC(=O)Nc1cccc(-c2nc3ccccc3c(=O)o2)c1	0.8	.	23	1.3	-25
O=C(CN(C1CCCCC1)S(=O)(=O)c1ccc(F)cc1)NCCCO	1	-0.00013	-1	0.9	7
Cc1ccnc(NC(=O)c2ccc(N3C(=O)CCC3=O)cc2)c1	1.1	0.88	-6	1	-4
O=C(c1ccc(N2CCCCC2)c([N+](=O)[O-])c1)N(Cc1ccccc1)c1ccccn1	0.9	-4.5*	12	0.7	35
COc1ccccc1OC(=O)c1cc(Cl)nc2ccccc12	0.9	-1.7	14	0.3	75*
Fc1ccc(Cn2c(SCc3ccc(F)c(C(F)(F)F)c3)nnc2C(F)(F)F)cc1	0.4	-3.2	64*	0.4	56*
COCCCN(Cc1ccccn1)S(=O)(=O)Cc1ccccc1	.	-0.62	.	.	.
O=C(Nc1ccccc1)N(O)c1ccc(Cl)cc1	0.2	-0.19	80*	0.4	61*
CCCC(=O)Nc1ccc(-c2nc3cc(C)c(C)cc3o2)cc1	0.9	0.012	9	1.1	-8
CCC(C)NC(=O)C1c2ccccc2C(=O)N1Cc1cc(OC)ccc1OC (centres undefined)	1	0.8	0	0.8	17
COC(=O)C1=C(C(=O)OC)[N+]2=C3N(C(=O)NC2(C)C)[C@H](CO)C[C@@]32c3ccccc3N(Cc3ccccc3)[C@@H]12	.	-1.6	.	.	.
O=C(CSc1nnc2sc3ccccc3n12)NCc1ccc2c(c1)OCO2	.	-0.59	.	.	.
N#Cc1c(NC(=O)CSc2nnc(-c3ccncc3)n2CC2CCCO2)sc2c1CCCC2 (centres undefined)	0.3	-1.6	69*	0.1	87*
CCOC(=O)c1cnc(SCc2cccc(C)c2)nc1N	0.8	-4.9*	18	1.7	-70
N/C(=N\OC(=O)c1ccc(Br)cc1)c1ccccc1	1	-0.25	-3	1	5
SMILES	CYP2C19 act	Cav3 T inh	CYP2C19 inhib	CYP2C9 act	CYP2C9 inh
O=C(NCCCN1CCN(c2cccc(Cl)c2)CC1)C1(S(=O)(=O)c2ccc(Cl)cc2)CC1	0.6	-6.9*	44	1.2	-15
COc1ccc(Cc2nnc(N)s2)cc1OC	.	1.3	.	.	.
CCn1cc(Br)c(C(=O)Nc2ccc(Cl)c(Cl)c2)n1	.	0.29	.	.	.
Cc1ccc(CSc2nnc(-c3ccco3)n2N)cc1	0.9	0.55	8	1.2	-19
O=c1[nH]c2cccnc2n1Cc1ccco1	1.2	0.14	-17	1.1	-14
CCn1c(SCC(=O)Nc2ccc3c(c2)OCCO3)nnc1-c1c[nH]c2ccccc12	.	-1.2	.	.	.
COc1ccc(CNc2oc(COc3ccccc3Cl)nc2C#N)cc1	0.7	-0.57	31	0.5	47
COCCOc1cc(NC(=O)c2sccc2Oc2ccc([N+](=O)[O-])cc2F)c(Cl)cc1Cl	0.8	0.014	19	0.4	59*
